Sfp inh: qHTS Assay for Inhibitors of Bacillus subtilis Sfp phosphopantetheinyl transferase (PPTase). 4'-phosphopantetheinyl transferase ffp (Bacillus subtilis), Q9F4F7. Biochemical Sfp PPTase activity, qHTS. Potency, µM, actives largely listed as inhibitors. 310,000 compounds, 3.5% hits. AID 1490, 2009;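 note: the enzyme is Sfp with the accession as filed and its product quenches rhodamine fluorescence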
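With Hepes-Na pH 7.6 buffer containing 10 mM MgCl2, Sfp (15 nM) modified BHQ-2-YbbR (12.5 uM) using rhodamine-CoA (5 uM). Two reads 30 minutes apart at 525/598 nm yielded each well's rate.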
BAZ2B inh: qHTS Assay for Inhibitors of BAZ2B. Potency, µM (titrated, usually from 114 µM), most hits filed as inhibitors. AlphaScreen BAZ2B-H3K14Ac peptide displacement. AID 504333, 2011. 360,000 compounds, 4.4% hits; note: nearly all actives have a fitted effect of over 60% in size
Target sequence (Q9UIF8 whole entry, looked up): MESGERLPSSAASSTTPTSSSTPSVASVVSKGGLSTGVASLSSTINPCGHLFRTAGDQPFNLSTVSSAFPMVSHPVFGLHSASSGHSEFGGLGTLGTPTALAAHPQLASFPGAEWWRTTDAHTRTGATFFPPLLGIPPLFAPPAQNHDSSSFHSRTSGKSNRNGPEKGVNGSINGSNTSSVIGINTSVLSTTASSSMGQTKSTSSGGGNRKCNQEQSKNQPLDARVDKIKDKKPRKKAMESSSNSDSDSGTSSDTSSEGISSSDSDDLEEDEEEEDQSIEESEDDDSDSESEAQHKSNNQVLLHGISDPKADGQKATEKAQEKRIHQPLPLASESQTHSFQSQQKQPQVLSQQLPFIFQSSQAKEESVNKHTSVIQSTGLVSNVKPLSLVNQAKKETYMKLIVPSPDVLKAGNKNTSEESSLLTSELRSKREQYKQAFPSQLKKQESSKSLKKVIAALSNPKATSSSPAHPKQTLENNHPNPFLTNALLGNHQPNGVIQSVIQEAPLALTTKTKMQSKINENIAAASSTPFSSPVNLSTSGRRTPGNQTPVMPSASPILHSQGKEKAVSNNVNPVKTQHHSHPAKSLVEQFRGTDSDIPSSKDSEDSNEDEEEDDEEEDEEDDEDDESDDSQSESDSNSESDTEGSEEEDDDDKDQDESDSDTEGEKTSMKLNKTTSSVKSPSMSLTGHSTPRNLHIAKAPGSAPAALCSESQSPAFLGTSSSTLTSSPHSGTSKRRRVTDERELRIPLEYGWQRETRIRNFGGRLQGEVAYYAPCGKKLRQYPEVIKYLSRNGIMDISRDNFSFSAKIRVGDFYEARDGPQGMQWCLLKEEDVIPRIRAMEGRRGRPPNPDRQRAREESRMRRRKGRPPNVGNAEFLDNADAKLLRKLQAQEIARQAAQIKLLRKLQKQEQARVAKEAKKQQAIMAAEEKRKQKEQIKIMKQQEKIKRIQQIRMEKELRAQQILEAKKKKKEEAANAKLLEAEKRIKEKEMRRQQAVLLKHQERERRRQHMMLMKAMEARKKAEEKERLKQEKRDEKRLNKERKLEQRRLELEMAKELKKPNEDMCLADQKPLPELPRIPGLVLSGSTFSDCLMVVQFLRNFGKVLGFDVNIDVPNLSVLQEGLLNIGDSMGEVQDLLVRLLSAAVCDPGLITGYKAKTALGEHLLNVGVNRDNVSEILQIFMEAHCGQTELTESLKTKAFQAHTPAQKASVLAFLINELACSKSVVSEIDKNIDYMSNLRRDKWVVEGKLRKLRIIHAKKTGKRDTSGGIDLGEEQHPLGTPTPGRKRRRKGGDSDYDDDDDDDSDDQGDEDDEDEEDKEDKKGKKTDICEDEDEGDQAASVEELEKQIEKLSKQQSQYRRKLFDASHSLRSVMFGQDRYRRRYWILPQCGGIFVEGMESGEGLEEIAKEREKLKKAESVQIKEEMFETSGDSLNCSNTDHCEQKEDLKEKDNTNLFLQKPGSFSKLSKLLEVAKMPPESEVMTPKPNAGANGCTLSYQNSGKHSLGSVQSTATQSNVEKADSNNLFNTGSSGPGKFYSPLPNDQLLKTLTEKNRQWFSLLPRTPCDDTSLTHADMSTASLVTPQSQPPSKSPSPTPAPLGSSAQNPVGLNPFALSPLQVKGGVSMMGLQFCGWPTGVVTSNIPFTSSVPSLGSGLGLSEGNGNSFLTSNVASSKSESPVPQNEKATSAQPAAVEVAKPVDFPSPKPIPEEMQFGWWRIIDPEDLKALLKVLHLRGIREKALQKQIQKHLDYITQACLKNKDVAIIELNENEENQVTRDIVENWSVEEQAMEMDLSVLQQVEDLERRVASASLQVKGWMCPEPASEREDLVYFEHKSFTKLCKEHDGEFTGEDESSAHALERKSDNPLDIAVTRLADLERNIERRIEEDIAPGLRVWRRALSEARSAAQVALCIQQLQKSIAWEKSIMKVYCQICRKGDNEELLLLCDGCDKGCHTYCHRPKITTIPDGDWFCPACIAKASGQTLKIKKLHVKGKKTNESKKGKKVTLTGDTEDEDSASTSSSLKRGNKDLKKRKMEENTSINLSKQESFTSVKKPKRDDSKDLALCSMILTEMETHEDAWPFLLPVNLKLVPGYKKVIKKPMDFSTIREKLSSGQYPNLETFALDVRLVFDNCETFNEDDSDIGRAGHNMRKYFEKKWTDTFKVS
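Multi-concentration screen (max 110 uM) measuring displacement of acetylated histone H3 peptide from BAZ2B by AlphaScreen, using 50 nM protein, 50 nM peptide and 10 ug/mL streptavidin donor plus Ni-chelate acceptor beads.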
JMJD2A Tudor inh: qHTS Assay for Inhibitors of JMJD2A-Tudor Domain | AlphaScreen JMJD2A-Tudor / H3K4me3 peptide binding | Potency, µM (titrated, usually from 114 µM), most hits filed as inhibitors | 390,000 compounds, 4.4% hits | AID 504339, 2011; note: nearly all actives have a fitted effect of over 50% in size
G9a inh: qHTS Assay for Inhibitors of Histone Lysine Methyltransferase G9a | Histone-lysine N-methyltransferase EHMT2 (Homo sapiens), Q96KQ7 | G9a H3K9 monomethylation, AlphaScreen, 2 h | Potency, µM (titrated, usually from 102 µM), actives largely listed as inhibitors | 350,000 compounds, 8.8% hits; note: nearly all actives have a fitted effect of over 75% in size
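Enzyme 20 nM + cpd, 15 min RT; add b-H3K9 pep 500 nM / SAM 20 uM; 2 h RT; anti-H3K9me1 Ab 0.5 ug/mL + SA donor / anti-rabbit acceptor beads 20 ug/mL each, 10 min; AlphaScreen read.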
L3MBTL1 block: qHTS Assay for the Inhibitors of L3MBTL1; Potency, µM (top dose mostly 57.1 µM), actives largely listed as inhibitors; 230,000 compounds, 0.66% hits; AlphaScreen L3MBTL1–H3K9me1 peptide binding; note: nearly all actives have a fitted effect of over 60% in size
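First, the protein-peptide complex forms for 30 min at room temperature (L3MBTL1 50 nM, biotinylated H3K9me1 peptide 75 nM). Next, compounds are pin-transferred and incubated 30 min. Finally, AlphaScreen beads are added and read after 30 min.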
HP1b binding inh: HTS for Inhibitors of HP1-beta Chromodomain Interactions with Methylated Histone Tails; Potency, µM (top dose mostly 114 µM), usual class: inhibitors; AlphaScreen HP1-beta / biotin-H3K9me3 peptide binding; 390,000 compounds, 0.56% hits; AID 540317, 2011; Chromobox protein homolog 1 (Homo sapiens), P83916; note: nearly all actives have a fitted effect of over 70% in size
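AlphaScreen: HP1-beta (50 nM) preformed 30 min with biotin-H3(1-18)K9me3 peptide (50 nM) in PBS pH 7.4, 0.01% Tween-20. Compound added for 30 min at RT, then streptavidin donor/nickel chelate acceptor beads (10 ug/mL) for 30 min.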
Hits are given with their value; . = inactive; ? = inconclusive; / = not tested or not shown; ! = a repeat was not active; [ ] = another dose, or the depositor's remark. Only some compounds are listed: those with a hit (about 12% of all), similar ones and a draw of the others. Calls come from the whole dose curve; as a rule, active = well fitted curve in the direction sought with a large enough effect; inconclusive = small, poorly fitted or top-dose-only effect, or another doubt; inactive = no such curve, though single readings can be large; an effect the other way counts as inactive or inconclusive.

SMILES	Sfp inh	BAZ2B inh	JMJD2A Tudor inh	G9a inh	L3MBTL1 block	HP1b binding inh
Cc1noc(C)c1CSCC(=O)Nc1cc(C(F)(F)F)ccc1N1CCCCC1	/	.	.	40µM	.	.
CC1CCCCN1CCNC(=O)c1ccc2c(=O)n(Cc3ccc(Cl)cc3)c(=S)[nH]c2c1 (configuration not stated)	.	.	.	?	/	.
Cc1cc(NC(=O)C(C)C)ncc1NC(=O)c1ccccn1	79µM	50µM	.	18µM	.	.
CCCCN1C(=O)C(=O)N(CC(=O)N2N=C3/C(=C/c4ccco4)CCCC3C2c2ccco2)C1=O (configuration not stated)	44.7µM	.	?	?	/	.
Cc1ccc(-n2c(C)cc(/C([O-])=C(/C(=S)Nc3ccc(F)c(Cl)c3)[n+]3ccccc3)c2C)cc1	56µM	?	.	?	/	.
CCN1CCN(CCOc2ccc(Br)cc2C)CC1	50µM	22µM	18µM	7.9µM	.	?
Cc1cc(C)c2c(=O)cc(C(=O)Nc3ccc(S(=O)(=O)N(C)Cc4ccccc4)cc3)oc2c1	/	.	.	.	/	.
O=C(NCc1ccco1)c1sc(=S)n2c1[nH]c(=O)c1ccccc12	45µM	?	50µM	22µM	.	?
CC(=O)c1ccc(NC(=S)Nc2cccc(S(=O)(=O)Nc3c(C)n(C)n(-c4ccccc4)c3=O)c2)cc1	22µM	/	.	?	.	.
CNc1nc(-c2ccc([N+](=O)[O-])cc2)cs1	.	.	.	.	.	.
CC1=C(C(=O)O)N2C(=O)C(NC(=O)c3ccccc3Cl)C2SC1 (configuration not stated)	8.91µM	.	.	1.78µM	/	.
COc1ccc(-n2c(=O)c3c4c(sc3n3c(=S)[nH]nc23)CCC4)cc1	?	.	10µM	2.5µM	.	.
CCCCC[C@@H]1C=C(C(=O)O)[C@H](c2ccc(Br)cc2)N1S(=O)(=O)c1ccc(C)cc1	/	/	.	/	.	.
CCCCN(CCCC)CCCN1CC(=O)N2[C@@H](Cc3c([nH]c4ccccc34)C2(C)C)C1=O	.	.	.	.	/	.
Cc1ccccc1CN1CCN(S(=O)(=O)c2ccc(Cl)s2)CC1	.	.	.	.	/	.
COc1cc(-c2onc3ccc(Br)cc23)cc(OC)c1OC	50µM	.	.	.[0.501 µM]	.	.
C/C=C(\C)CN1CCN(c2ccccc2)CC1	.	?	.	50µM	/	.
O=C(C1=C(O)C(=O)N(CCCn2ccnc2)C1c1ccccc1)c1ccco1 (configuration not stated)	.	.	.	/	/	.
FC(F)(F)c1ccc(-c2noc(-c3ccccc3Br)n2)cc1	/	.	.	.	/	.
COc1ccc(CC(=O)NCc2n[nH]c(=S)n2C)cc1	.	.	?	45µM	.	.
C/C(=N\NC(=O)c1ccccc1C)c1cccc([N+](=O)[O-])c1	.	.	.	.	/	.
Cc1ccc2c(c1)-c1c(c(C(=O)NCCc3ccccc3)nn1C)CS2	/	.	.	.	/	.
Cc1ccc(-c2nnn(CC(=O)N(CC(=O)NC3CCCCC3)c3cccc(F)c3)n2)o1	.	.	.	.	/	.
CC(=O)c1cccc(NC(=O)CCS(=O)(=O)c2ccc3c(c2)n(C)c(=O)c(=O)n3C)c1	/	.	.	.	/	.
Cc1ccc(CN2CCN(/N=C/c3ccc(C)s3)CC2)cc1	.	40µM	?	.	.	?
SMILES	Sfp inh	BAZ2B inh	JMJD2A Tudor inh	G9a inh	L3MBTL1 block	HP1b binding inh
O=c1c2[nH]c3ccc(F)cc3c2ncn1CCC1=CCCCC1	.	.	.	.[12.7 µM]	.	.
COc1cc2c(cc1OC)-c1c(oc3cc(O)cc(O)c3c1=O)CO2	.	/	/	.[2.33 µM]	/	/
COc1cc(CNCCC2CCOC(C)(C)C2)ccc1O (configuration not stated)	?	.	.	50µM	.	.
CC1(C)O[C@H]2O[C@@H]([C@H](O)CON3C(=O)c4ccccc4C3=O)[C@H](O)[C@H]2O1	.	/	/	/	/	/
O=[S+]([O-])(c1ccc2ncsc2c1)N1CCN([S+](=O)([O-])c2c(F)cccc2F)CC1	/	/	.	/	/	/
COc1ccc(NC(=S)N2CCc3ccccc32)cc1OC	.	?	.	50µM	/	.
CC(=O)N1CCOc2ccc(S(=O)(=O)N3CCC(C(=O)NCc4ccc(F)cc4)CC3)cc21	.	.	.	.	/	.
[N-]=[N+]=Nc1ccc(C(=O)CSC[C@H](NC(=O)CC[C@H](N)C(=O)O)C(=O)NCC(=O)O)cc1	/	/	/	32µM!	/	/
Cc1cc(C)c2c(n1)sc1c(=O)[nH]c(SCc3ccccc3)nc12	.	.	.	?	.	.
CCC(C)N1CCN(S(=O)(=O)c2ccc(NC(C)=O)cc2)CC1 (configuration not stated)	.	56.2µM	22.4µM	20µM	.	?
O=C1CCCC2=C1C(c1ccc(O)c(O)c1)Nc1ccc3ncccc3c12 (configuration not stated)	?	50µM	25µM	1.1µM	?	?
CN1CCN(C(=O)C2CCCN(S(=O)(=O)c3ccc(F)cc3)C2)CC1 (configuration not stated)	?	32µM	5.6µM	14µM	/	?
O=C(CSc1ccc(Cl)cc1)Nc1cccc(-c2nnc(-c3ccco3)o2)c1	.	.	.	.	.	.
Nc1ncn(-c2ncc(C(F)(F)F)cc2Cl)n1	.	.	.	.	.	.
COc1cc(-c2noc(C)c2C(=O)NCCc2c[nH]c3ccccc23)cc(OC)c1OC	.	50µM	?	32µM	.	.
CC(=O)OCC1=C(C(=O)O)N2C(=O)C(NC(=O)c3ccc(COc4cccc(Cl)c4Cl)o3)C2SC1 (configuration not stated)	.	50.1µM	?	31.6µM	?	.
O=C(NCCC(=O)N1CCC2(CC1)NCCc1[nH]cnc12)c1ccc(Br)cc1	.	.	.	.	/	.

Screening data: PubChem, National Center for Advancing Translational Sciences (NCATS)
